In PubChem BioAssay AID431 (Sanford-Burnham Center for Chemical Genomics, 2006):
In all, about 63,000 compounds went through this assay and about 1,100 (1.7%) were called active. What follows is part of a selection rich in actives, with near analogues and random picks from the rest. Results with a measured potency or affinity are listed apart. Values without a mark were called inactive.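 The calls were made as follows: active = compounds whose percent cytotoxicity in the single-dose primary screen, scaled between solvent and toxic-drug controls, exceeds 50; inactive = the rest.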

Assay: viability loss of HPDE-C7K cells – cell-based, fluorescence, HTS, primary screen (AID 431);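 also: 0% = DMSO solvent wells and 100% = doxorubicin-treated wells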
Settings: HPDE-C7K KRASV12 cells, Alamar Blue viability, 48 h; at 10 µM; active compounds read high

SMILES	cytotoxicity
Cc1ccc(C2c3c(-c4ccccc4O)n[nH]c3C(=O)N2Cc2ccncc2)cc1 (stereo not given)	8.5%
COc1ccc(Cl)c(S(=O)(=O)N2CCCC2)c1	-3.5%
COc1ccc(N2CC(O)=C(c3nc4ccccc4s3)C2=N)c(OC)c1	11.5%
CCOC(=O)Nc1ccc2c(c1)N(C(=O)CCN(C)C)c1ccccc1S2	15%
CC(=O)NCCSC(=O)c1ccc(F)cc1	-2.7%
O=C(Nc1nccs1)c1cc2sccc2n1Cc1ccc(F)cc1	-3.4%
O=C(NCc1ccccn1)c1cn(CCc2ccccc2)nn1	-5%
COC(=O)c1sccc1NC(=O)c1ccncc1	5.9%
c1ccc2nc(N3CCOCC3)c(N3CCOCC3)nc2c1	-2.3%
O=C(CSc1nc2ccccc2c(=O)n1Cc1ccco1)NCc1ccccc1	58.5% (active)
O=C1C(=O)N(Cc2ccco2)C(c2cccc(Cl)c2)/C1=C(\O)c1ccc2c(c1)OCCO2 (stereo not given)	2.2%
CCOC(=O)Cn1cnc2c(nnn2Cc2ccc(Cl)cc2)c1=O	-1%
Cc1noc(C)c1COC(=O)c1ccc2c(c1)OCCO2	4.7%
CCC(=O)Nc1ccc2c(c1)ncn2-c1ccccc1OC	-32.9%
Cc1cc(C)nc(SCc2ccc3nonc3c2)n1	-23.2%
O=C(Nc1ccc(Cl)cn1)c1cc2ccccc2o1	-4.1%
O=C(COc1ccccc1Br)NCc1ccco1	-11.3%
COc1ccc(-c2cc(=O)[nH]c(NCc3ccccc3)n2)cc1	7.1%
Cc1ccc(C)c(NC(=O)c2nnn(Cc3ccccc3C)c2N)c1	-4.9%
CC(C)c1nc2sc3c(NCc4ccco4)ncnc3c2c2c1COC(C)(C)C2	-13.3%
CCOC(=O)Cc1nnc2c(Nc3ccccc3F)nc3nonc3n12	53.8% (active)
COc1cccc(Oc2nnnn2-c2ccccc2)c1	-16.1%
C=C(C)c1ccc(C(C)(C)NC(=O)NCc2ccco2)cc1	8.8%
Cc1ccc(N2CCN(c3ccc(C)cc3)C2c2ccncc2)cc1	-25.3%
CCOc1ccc(OCC)c(NC(=O)CN(c2ccc(C)cc2)S(=O)(=O)c2c(C)noc2C)c1	-6.3%

SMILES	cytotoxicity
COc1ccc2c(c1OC)C(=O)N1c3ccccc3C(=O)N(c3ccc(F)cc3)C21 (stereo not given)	12.3%
CCN(CC)c1ccc2cc(NC(=O)CCC(=O)O)c(=O)oc2c1	15.5%
N#C/C(=C\c1ccc(O)c(O)c1)S(=O)(=O)c1ccccc1	5.4%
Nc1ccc(-n2c(N)c(C(=O)NCc3ccc4c(c3)OCO4)c3nc4ccccc4nc32)cc1	35.9%
CC(NC(=O)CSc1ncccn1)c1ccccc1 (stereo not given)	1.8%
CCCCOc1ccc(-c2ncc(Cl)cn2)cc1	-15%
COc1ccccc1-c1cc(C(F)(F)F)nc(N2CCCC2)n1	-16.5%
CCOC(=O)CN(C(=O)CSc1nnc(-c2ccc(OC)c(OC)c2)o1)c1ccc(F)cc1	-21.9%
O/N=C(/Cc1ccccn1)c1ccccc1	-1.3%
COc1cccc(Oc2cn[nH]c2-c2ccc(O)cc2O)c1	43.9%
O=C(COc1ccccc1)Nc1nc2ccccc2[nH]1	-1.5%
O=C(CCC(=O)N(CC(=O)NC1CCCCC1)c1ccc2c(c1)OCO2)Nc1ccccn1	-8.1%
Cc1c(NCc2nc3ccccc3[nH]2)c(=O)n(-c2ccccc2)n1C	-7.6%
c1ccc(Cn2nnc3c(N4CCCCCC4)ncnc32)cc1	-2.6%
CCc1ccc(-c2nc(CN3CCCC(C(=O)NCCc4ccc(OC)c(OC)c4)C3)c(C)o2)cc1 (stereo not given)	5.5%
CC(C)OC(=O)CSc1nnc(-c2ccc(Cl)cc2Cl)n1N	-9.9%
O=C1CC(c2ccco2)CC(O)=C1C=Nc1cc(Cl)ccc1O (stereo not given)	75.8% (active)
O=CN1Cc2[nH]c3ccccc3c2N(c2ccc(Cl)cc2)C1=O	-0.4%
O=S(=O)(c1ccc(N2CCOCC2)cc1)N1CCOCC1	-6.3%
CCOc1ccc(S(=O)(=O)Nc2cccnc2)cc1	4.6%
COc1ccc(-c2noc(COc3ccc(C)c(C)c3)n2)cc1OC	4.5%
COc1ccccc1-n1c(=O)oc2ccc(Cl)cc2c1=O	53.6% (active)
C=CCn1c(SCC(=O)Nc2cc3oc4ccccc4c3cc2OC)nnc1-c1cnccn1	50.9% (active)
COc1ccc(CN(C(=O)CSc2nnc(-c3ccccc3F)o2)c2ccc(F)cc2)cc1	16.8%
O=c1cc(-c2ccccc2)[nH]c2nc3ccccc3n12	31.4%

SMILES	cytotoxicity
CC(C)COc1ccc(C2NC(=O)NC2=O)cc1 (stereo not given)	3.8%
O=C(CC(SCc1ccco1)c1ccc(O)cc1)c1cccs1 (stereo not given)	57.7% (active)
CCOc1ccccc1NC(=O)CN(c1cc(C)cc(C)c1)S(=O)(=O)c1c(C)noc1C	-9.2%
N#Cc1c(N)nc2c(c1N)CC(=O)N2c1ccccc1-c1ccccc1	5.8%
CCc1ccccc1NC(=O)CN(C)C(=O)CN1C(=O)NC2(CCCCCC2)C1=O	2.1%
COc1ccc2nc(SCC(N)=O)[nH]c2c1	-17.7%
Cc1c(C(=O)OCCOC(C)C)[nH]c2c1C(=O)CC(C)(C)C2	-19.6%
CCOC(=O)CSc1nc2ccsc2c(=O)n1C1CCN(C(=O)OCC)CC1	8%
CC(=O)c1ccc(NC(=O)C2CCCNC2=O)cc1 (stereo not given)	-14.4%
CCC(c1nnnn1C1CCCC1)N(Cc1cccs1)Cc1cc2cc(C)ccc2[nH]c1=O (stereo not given)	68.3% (active)
Cc1cc(C)nc(SC2=CS(=O)(=O)c3ccccc32)n1	2.9%
CCOC(=O)N1CCC(NC(=O)c2cc(C(=O)Nc3ccc(OCC)cc3)ccc2CO)CC1	1.5%
Cc1nc(NC(=O)c2ccccc2)sc1-c1csc(N)n1	58.6% (active)
Cc1ccc(NC(=O)CCn2c(=O)oc3ccccc32)c(C)c1	-9.2%
O=C(Nc1cccnc1N1CCOCC1)c1ccco1	-0.2%
CC(=O)c1cc2c(cc1NS(=O)(=O)c1ccc3c(c1)OCCO3)OCO2	37.2%
COc1ccc(-c2ccc(SCC(=O)N3CCOCC3)nn2)cc1	-3.5%
Cc1noc(C)c1COC(=O)CCCOc1ccc(Cl)cc1Cl	5.6%
CCCCOC(=O)c1[nH]c2c(c1C)C(=O)CC(c1cc(OC)c(OC)c(OC)c1)C2 (stereo not given)	4.1%
Cc1ccc(-n2c(N)c(-c3nc4ccccc4n3C)sc2=S)cc1	9.5%
CC1Cc2ccccc2N1C(=O)c1cc2c(=O)n3ccccc3nc2n1C (stereo not given)	3.6%
Cc1ccc2[nH]c3c(c2c1)CN(C(=O)CN1CCCc2ccccc21)CC3	54.4% (active)
O=C1OCC2=C1C(c1ccc3c(c1)OCO3)Sc1ccccc1N2 (stereo not given)	-14.4%
Cc1ccc(-c2nnc(N3CCN(S(C)(=O)=O)CC3)c3ccccc23)cc1	-3.8%
Cn1c(=O)oc2cc(S(=O)(=O)NC3CCCc4ccccc43)ccc21 (stereo not given)	-4%

SMILES	cytotoxicity
NC1=NC2(CCCCC2)n2c(nc3ccccc32)N1	19%
O=C(CSc1nnnn1-c1ccc2c(c1)CCC2)NCc1cccs1	13.2%
OCCNCc1ccc(OC2CCCC2)cc1	5.4%
O=C(Nc1ccc(N2CCOCC2)cc1)Nc1ccc2nc(-c3ccco3)c(-c3ccco3)nc2c1	80.3% (active)
OC(Cn1ccnc1)c1ccc(Cl)cc1Cl (stereo not given)	0.4%
COc1ccc(C2=NOC(CN3C(=O)c4ccccc4S3(=O)=O)C2)cc1 (stereo not given)	-0.1%
COc1ccccc1-c1nnn(CC#N)n1	6.1%
Cc1ccc(-c2nnn(CC(=O)N(Cc3cccs3)C(C(=O)NC3CCCC3)c3ccco3)n2)o1 (stereo not given)	66.5% (active)
COc1cccc(-c2cc(C(=O)N3CCN(c4ncccn4)CC3)c3ccccc3n2)c1	15.2%
CCOc1ccc(NC(=O)Nc2ccc3nccnc3c2)cc1	8.3%
CCc1nnc(NC(=O)CSc2nnc(CSc3nc(C)cc(C)n3)n2C)s1	10.6%
Cc1cc(C)c(S(N)(=O)=O)c(C)c1-n1cnnn1	-18.5%
Cc1nc(NCC2CCCO2)c2nnn(Cc3ccccc3)c2n1 (stereo not given)	-0.3%
COc1cc2c(cc1OC)C(c1cc(OC)c(OC)c(OC)c1)NCC2 (stereo not given)	7.4%
COC(=O)c1c(-c2cccs2)csc1NC(=O)CN1CCOCC1	4.8%
CS(=O)(=O)N(CC(=O)N1CCN(Cc2ccccc2)CC1)Cc1ccccc1	-3%
COc1ccc(CNC(=O)C2CC(c3ccc(F)cc3)=NO2)cc1 (stereo not given)	1.6%
COc1ccc(CC(=O)Nc2cccc(-c3nnc(-c4ccc(C)cc4)o3)c2)cc1OC	18.8%
CC(C)CCn1c(SCC(N)=O)nc2c1c(=O)n(C)c(=O)n2C	-10.1%
N#CC1=C(N)C(C#N)(C#N)C2(C(=O)Nc3ccccc32)C2CCCC=C12 (stereo not given)	-18.9%
Cc1ccc2oc(-c3ccc(NC(=O)c4cccnc4)cc3)nc2c1	56.9% (active)
Cc1cc(C)cc(NS(=O)(=O)c2ccc3[nH]cc(C(=O)NCc4ccco4)c(=O)c3c2)c1	42.5%
CCOc1ccc(S(=O)(=O)Nc2cc(Cl)ccc2O)cc1	64.5% (active)
Cc1ccc(C(=O)Nc2cccc(C(=O)NCc3ccco3)c2)cc1	66.2% (active)
Cc1ccc2c(c1)nnn2C1CCN(C(=O)c2cccs2)CC1	-4.8%
